# Test results published in PubChem BioAssay (NCATS).
# Records with an inconclusive call do not appear. Values without a mark were called inactive. Active and inactive are the calls of the source. The call rests on the fitted dose curve; in most records, active means well fitted curve in the direction sought with a large enough effect; inconclusive means small, poorly fitted or top-dose-only effect, or another doubt; inactive means no such curve, though single readings can be large; an effect the other way counts as inactive or inconclusive.
# Legend:
# [1] = P-glycoprotein substrates identified in KB-8-5-11 adenocarcinoma cell line, qHTS therapeutic library screen (AID 1346987); further: nearly all actives have a fitted effect of over 65% in size; on activity change, negative = cytotoxicity: series mostly up to about 44 µM; on the % scale 0 is the no-effect control and ±100 the full control effect
# Procedure, shortened: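 Human cervical adenocarcinoma KB-8-5-11 cells, selected in colchicine to over-express P-gp and assayed without it, were exposed for 72 h to titrated compounds. An ATP-based luminescent viability signal gave AC50.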
# [2] = system: Zika virus NS2B-NS3 protease (linked construct); assay: Confirmatory screen NINDS AMC qHTS for Zika virus inhibitors (AID 1347152); further: nearly all actives have a fitted effect of over 70% in size; further: potency means the concentration at half of the fitted maximal effect
# Procedure, shortened: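 Enzyme (1 nM, linked construct) was preincubated with compound for 15 minutes at room temperature in 10 mM Tris-HCl pH 8.0 with 0.01% Tween 20. Bz-Nle-Lys-Arg-Arg-AMC was then added to 10 microM, and AMC fluorescence was recorded immediately and after 15 minutes.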
# [3] = system: Zika virus NS2B-NS3 protease (unlinked complex); assay: Confirmatory screen GU AMC qHTS for Zika virus inhibitors (AID 1347153);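 further: enzyme at 25 nM with substrate at 10 µM below its Km of 18.3 µM; potency means the concentration at half of the fitted maximal effect; nearly all actives have a fitted effect of over 70% in size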
# Procedure, shortened: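 Noncovalent NS2B hydrophilic domain/NS3 protease complex (25 nM) in 10 mM Tris-HCl pH 8.0, 0.01% Tween 20 was preincubated 15 min at room temperature with compounds. Then 10 µM AMC substrate (Km 18.3 µM) was added; fluorescence was read over 15 min and fitted to a 4-parameter Hill equation.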
# [4] = system: Zika virus NS2B-NS3 protease (unlinked complex); assay: Primary screen GU Rhodamine qHTS for Zika virus inhibitors: Unlinked NS2B-NS3 protease assay (AID 1347159); further: potency means the concentration at half of the fitted maximal effect; nearly all actives have a fitted effect of over 60% in size
# Procedure, shortened: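 Buffer 10 mM Tris-HCl pH 8.0, 0.01% Tween 20. Unlinked protease 25 nM; compound preincubation 15 min, RT, protected from light. Substrate Rhod110, 1.5 microM; ~15% conversion in 15 min.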
# [5] = system: Zika virus NS2B-NS3 protease (linked construct); assay: Primary screen NINDS Rhodamine qHTS for Zika virus inhibitors (AID 1347160); further: potency means the concentration at half of the fitted maximal effect; nearly all actives have a fitted effect of over 55% in size
# Procedure, shortened: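 Aprotinin served as in-plate control. Conditions: 25 nM linked NS2B-NS3, pH 8.0 Tris buffer, titrated compounds, 15 min preincubation and 15 min reaction with 1.5 microM Rhod110 substrate at room temperature.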
# [6] = Confirmatory screen NINDS Rhodamine qHTS for Zika virus inhibitors (AID 1347161); further: potency means the concentration at half of the fitted maximal effect; nearly all actives have a fitted effect of over 60% in size
# Procedure, shortened: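 Single-chain NS2B-NS3 protease, 25 nM, pH 8.0; compounds preincubated 15 min. Activity: Rhodamine110 release from 1.5 microM substrate over 15 min, room temperature, data fitted to 4-parameter Hill.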
# [7] = target: Furin (Homo sapiens) (UniProt P09958); assay: Furin counterscreen qHTS for Zika virus inhibitors (AID 1347149);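 further: purified recombinant full-length human furin enzyme at 5 nM; fluorescence gain from furin cutting a BOC-RVRR-AMC peptide substrate over 15 min; top concentration of the series differs between compounds; plate controls were no-inhibitor control for no effect and no-enzyme control for full effect; nearly all actives have a fitted effect of over 70% in size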
# Sequence of Furin (Homo sapiens) (P09958 whole entry, looked up): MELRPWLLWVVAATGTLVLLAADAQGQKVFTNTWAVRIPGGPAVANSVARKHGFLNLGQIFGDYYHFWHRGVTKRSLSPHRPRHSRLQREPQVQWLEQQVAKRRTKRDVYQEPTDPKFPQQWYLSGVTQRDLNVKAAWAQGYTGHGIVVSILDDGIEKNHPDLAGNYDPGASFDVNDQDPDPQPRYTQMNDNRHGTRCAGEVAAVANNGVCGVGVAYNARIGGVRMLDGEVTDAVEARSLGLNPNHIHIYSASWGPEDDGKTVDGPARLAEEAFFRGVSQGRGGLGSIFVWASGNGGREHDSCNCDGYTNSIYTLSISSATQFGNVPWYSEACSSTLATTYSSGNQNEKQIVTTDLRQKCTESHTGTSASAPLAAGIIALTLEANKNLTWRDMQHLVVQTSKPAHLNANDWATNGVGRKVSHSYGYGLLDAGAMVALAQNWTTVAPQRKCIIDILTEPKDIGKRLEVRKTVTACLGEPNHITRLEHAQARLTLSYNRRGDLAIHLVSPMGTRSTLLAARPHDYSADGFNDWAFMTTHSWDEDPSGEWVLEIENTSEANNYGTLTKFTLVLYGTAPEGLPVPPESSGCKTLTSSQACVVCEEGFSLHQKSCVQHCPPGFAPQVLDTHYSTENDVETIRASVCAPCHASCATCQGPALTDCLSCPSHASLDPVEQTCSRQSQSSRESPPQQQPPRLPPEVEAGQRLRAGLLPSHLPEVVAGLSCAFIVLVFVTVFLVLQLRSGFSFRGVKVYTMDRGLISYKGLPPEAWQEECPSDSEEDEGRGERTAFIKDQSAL
# Procedure, shortened: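 Counterscreen measures cleavage of 2 microM BOC-RVRR-AMC, below its ~15 microM Km, by 5 nM full-length human furin at pH 7.0 after a 15-min compound preincubation. Inhibition derives from the 15-min fluorescence increase at 37C.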
# [8] = system: Zika virus NS2B-NS3 protease (linked); assay: 384 well plate NINDS AMC confirmatory qHTS for Zika virus inhibitors (AID 1347163); further: potency means the concentration at half of the fitted maximal effect; nearly all actives have a fitted effect of over 50% in size
# Procedure, shortened: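 Enzyme (5, 30 or 60 nM final) first met test compounds for ~15 min. The AMC-tagged peptide Ac-VKTGKR-AMC followed at 30 microM. Fluorescence was then recorded at 25 min and scaled against no-enzyme and no-inhibitor wells.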
# [9] = system: Zika virus NS2B-NS3 protease (linked construct); assay: 384 well plate NINDS Rhodamine confirmatory qHTS for Zika virus inhibitors (AID 1347164);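 further: fluorescence from protease cleavage of Ac-LKRR-rhodamine 110 substrate; nearly all actives have a fitted effect of over 65% in size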; further: potency means the concentration at half of the fitted maximal effect
# Procedure, shortened: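 Enzyme (final 5/30/60 nM) + cpd (DMSO), ~15 min; add Ac-LKRR-Rd 10 microM final; 25 min RT, dark; FI ex 485/em 538; normalized to no-enzyme, no-inhibitor ctrls; aprotinin intraplate ctrl.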
# [10] = ZIKV-mCherry secondary qHTS for Zika virus inhibitors (AID 1347158); further: potency means the concentration at half of the fitted maximal effect
# Procedure, shortened: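 This orthogonal imaging screen measured ZIKV-mCherry infection of Vero cells exposed to compound, MOI 1, 48-72 h. Percent infection came from segmented nuclei scored mCherry-positive above 3 SD of negative controls.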
structure (smiles),measurement,setting,value
CC1(O)CC(O)C2C(C(=O)O)=COC(OC3OC(CO)C(O)C(O)C3OC(=O)/C=C/c3ccc(O)cc3)C21 (stereo not given),Potency,[1],inactive
CCCSc1nc(NC2CC2c2ccc(F)c(F)c2)c2nnn(C3CC(OCCO)C(O)C3O)c2n1 (stereo not given),Potency,[1],inactive
C[C@]1(O)CC[C@@H]2C(C(=O)O)=CO[C@@H](O[C@@H]3O[C@H](COC(=O)/C=C/c4ccc(O)c(O)c4)[C@@H](O)[C@H](O)[C@H]3O)[C@@H]21,Potency,[1],inactive
COc1cc(C)c(C(=O)OC2C(C)OC(OC3CCC(C)C4C3C=C(C)C3/C(C)=C\CC/C(C)=C/C5(C)C=C(C(=O)O)C(C)CC56OC(=O)/C(=C(\O)C34C)C6=O)C(O)C2O)c(OC)c1 (stereo not given),"activity change, negative = cytotoxicity",[1],8.21% [at 9.29 µM]
same,Potency,[2],9.37 µM (active)
same,Potency,[3],9.37 µM (active)
same,Potency,[4],1.26 µM (active)
same,Potency,[5],2.47 µM (active)
same,Potency,[6],1.32 µM (active)
C=C1C2CCC3CC2(CC(O)C2(O)C1CC(OC1OC(CO)C(O)C(O)C1O)C2(C)C)CC3(C)O (stereo not given),Potency,[1],inactive
same,Potency,[7],inactive
same,Potency,[2],inactive
same,Potency,[4],20 µM (active)
same,Potency,[5],8.91 µM (active)
same,Potency,[6],9.61 µM (active)
same,Potency,[8],35.5 µM (active)
same,Potency,[9],0.501 µM (active)
O=C(OCc1ccccc1O[C@@H]1O[C@H](CO)[C@@H](O)[C@H](O)[C@H]1O)C1(O)C=CCCC1O (stereo not given in full),Potency,[1],inactive
CC1(C)CC[C@]2(C(=O)O)CC[C@]3(C)C(=CCC4[C@@]5(C)C[C@@H](O)[C@H](O)[C@@](C)(CO)C5CC[C@]43C)C2C1 (stereo not given in full),Potency,[1],inactive
O=C(/C=C/c1ccc(O)c(O)c1)O[C@@H]1[C@@H](O)[C@H](OC2CCCCC2O)O[C@H](CO)[C@H]1O (stereo not given in full),Potency,[1],inactive
CCC(CC)CC1(C(=O)Nc2ccccc2SC(=O)C(C)C)CCCCC1,Potency,[1],inactive
COc1cc(C)c(C(=O)NC2C(C)OC(OC3CCC(C)C4C3C=C(C)C3/C(C)=C\CC/C(C)=C/C5(C)C=C(C(=O)O)C(C)CC56OC(=O)/C(=C(\O)C34C)C6=O)C(O)C2(C)O)c(O)c1 (stereo not given),outcome,[1],inactive [at 9.29 µM]
CC(C)C[C@H](NC(=O)[C@@H]1O[C@H]1C(=O)O)C(=O)NCCCCN=C(N)N,Potency,[1],inactive
CCC(C)/C=C(C)/C=C/C1=CC2=C(Cl)C(=O)C(C)(OC(C)=O)C(=O)C2=CN1C(CC(=O)O)C(=O)O (stereo not given),Potency,[1],inactive
O=C(O)c1ccnc2cc(C(OCC3CCC(F)(F)CC3)c3ccccc3Cl)[nH]c12 (stereo not given),Potency,[1],inactive
COc1cc2c(c(O)c1OC/C=C(\C)CC/C=C(/C)CCC=C(C)C)CN(C(CCC(=O)O)C(=O)O)C2=O (stereo not given),Potency,[1],inactive
same,Potency,[7],inactive
same,Potency,[2],27.1 µM (active)
same,Potency,[3],34.1 µM (active)
same,Potency,[10],6.31 µM (active)
same,Potency,[4],2 µM (active)
same,Potency,[5],7.94 µM (active)
same,Potency,[6],2.71 µM (active)
same,Potency,[8],8.91 µM (active)
same,Potency,[9],inactive
